From PubChem BioAssay AID1159580 (chemical genetic matrix, 2015)
Screen size: about 5,500 compounds; about 2,000 (36%) were called active. Not shown: some 18% with an inconclusive outcome. Cut-off read from the data, not from the text of the source: active = normalized growth mostly below about 0.91 (no sharp cut-off); inconclusive = no clear call, values can overlap the other calls; inactive = mostly above about 0.92. The list shows a part of the results.

Assay: chemical genetic growth profiling, strain panel (AID 1159580);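 note: tested at 20 µM; growth read once vehicle control cultures reached saturation at 30 °C; 1 = growth at the plate median or of vehicle wells; lower values mean less growth of the strain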
Settings: growth OD
[1] = S. cerevisiae deletion strains, locus YDR150W, strain NUM1, active compounds read low
[2] = S. cerevisiae deletion strains, locus YGR078C, strain PAC10, active compounds read low
[3] = S. cerevisiae deletion strains, locus YNL128W, strain TEP1, active compounds read low
[4] = S. cerevisiae deletion strains, locus YNL322C, strain KRE1, active compounds read low
[5] = S. cerevisiae deletion strains, locus YPL055C, strain LGE1, active compounds read low
[6] = S. cerevisiae deletion strains, locus YPL241C, strain CIN2, active compounds read low

Measured: normalized growth

CCCCCCCCCCCCCC(=O)O[C@@H]1[C@@H](C)[C@@]2(O)[C@@H](C=C(CO)C[C@@]3(O)C(=O)C(C)=C[C@@H]23)C2C(C)(C)[C@@]21OC(C)=O (some centres undefined)
inactive: S. cerevisiae deletion strains, locus YAL040C, strain CLN3, active compounds read low 0.977 | S. cerevisiae deletion strains, locus YCL061C, strain MRC1 (second series), active compounds read low 0.992 | [1] 0.999 | S. cerevisiae deletion strains, locus YDR363W, strain ESC2, active compounds read low 0.999 | S. cerevisiae deletion strains, locus YER002W, strain NOP16, active compounds read low 0.985 | [2] 0.972 | [3] 1.01 | S. cerevisiae deletion strains, locus YNL175C, strain NOP13, active compounds read low 1.01 | S. cerevisiae deletion strains, locus YNL197C, strain WHI3, active compounds read low 1.02 | S. cerevisiae deletion strains, locus YNL224C, strain SQS1, active compounds read low 1.01 | [4] 1 | S. cerevisiae deletion strains, locus YOR083W, strain WHI5 (second series), active compounds read low 1.01 | [5] 1.06 | [6] 0.997

Clc1cccc(NC2=NCCS2)c1Cl
active: S. cerevisiae deletion strains, locus YLR039C, strain RIC1, active compounds read low 0.721 | S. cerevisiae deletion strains, locus YOL006C, strain TOP1, active compounds read low 0.722
inactive: S. cerevisiae deletion strains, locus YAL013W, strain DEP1, active compounds read low 0.995 | S. cerevisiae deletion strains, locus YBR229C, strain ROT2, active compounds read low 1 | S. cerevisiae deletion strains, locus YDL101C, strain DUN1, active compounds read low 1.03 | [1] 0.984 | S. cerevisiae deletion strains, locus YEL061C, strain CIN8, active compounds read low 0.974 | [2] 1 | S. cerevisiae deletion strains, locus YHR030C, strain SLT2, active compounds read low 0.698 | S. cerevisiae deletion strains, locus YHR087W, strain rtc3, active compounds read low 1.02 | S. cerevisiae deletion strains, locus YJL187C, strain SWE1, active compounds read low 1 | S. cerevisiae deletion strains, locus YJR043C, strain POL32, active compounds read low 1.01 | S. cerevisiae deletion strains, locus YJR075W, strain HOC1, active compounds read low 1.02 | S. cerevisiae deletion strains, locus YKL190W, strain CNB1, active compounds read low 0.996 | S. cerevisiae deletion strains, locus YLR058C, strain SHM2 (second series), active compounds read low 1 | S. cerevisiae deletion strains, locus YLR085C, strain ARP6, active compounds read low 0.931 | S. cerevisiae deletion strains, locus YLR262C, strain YPT6, active compounds read low 0.817 | S. cerevisiae deletion strains, locus YML094W, strain GIM5, active compounds read low 1.03 | S. cerevisiae deletion strains, locus YMR219W, strain ESC1, active compounds read low 1.01 | S. cerevisiae deletion strains, locus YMR263W, strain SAP30, active compounds read low 0.969 | S. cerevisiae deletion strains, locus YMR307W, strain GAS1, active compounds read low 0.776 | [3] 1.02 | S. cerevisiae deletion strains, locus YNL153C, strain GIM3, active compounds read low 1 | S. cerevisiae deletion strains, locus YNL298W, strain CLA4 (second series), active compounds read low 0.946 | [4] 0.994 | S. cerevisiae deletion strains, locus YNR030W, strain Alg12, active compounds read low 0.971 | [5] 0.953 | [6] 1.05 | S. cerevisiae deletion strains, locus YPR135W, strain CTF4, active compounds read low 0.928 | S. cerevisiae strains, strain wild type, active compounds read low 0.983
